An excerpt weighted towards active compounds, which were near 11% of everything screened.
Tau ThT inhib: tau fibrillization inhibition (ThT binding) | Potency, µM (doses to about 57.4 µM), for inactives: at the highest dose activity, negative = inhibition, usual class: inhibitors | actives 2.1% (n = 270,000) | recombinant tau K18 P301L, heparin-induced fibrillization, ThT fluorescence | AID 1460; note: potency is the fitted concentration of half-maximal effect; nearly all actives have a fitted effect of over 55% in size
Target sequence (P10636 561-689 P618L limits assumed): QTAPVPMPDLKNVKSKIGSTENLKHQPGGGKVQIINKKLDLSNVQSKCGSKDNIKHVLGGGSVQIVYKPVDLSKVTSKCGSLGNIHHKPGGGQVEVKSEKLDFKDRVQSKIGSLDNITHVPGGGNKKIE
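ThT emission at 510 nm, taken 1 hr after adding 30 uM dye, quantifies aggregates formed when 20 uM heparin acts on human tau K18 P301L for 6 hr at 37 C.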
Coupling enz: coupling enzyme interference in Giardia aldolase counter-screen. coupling enzyme system counterscreen, AmpLite Red fluorescence. activity change, negative = inhibition, % at 58.2 µM, hits read low. actives 0.67% (n = 290,000). AID 2472; in the data active = activity change below about -30%
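Counterscreen of the coupled detection system alone, without aldolase: glyceraldehyde-3-phosphate coupling enzymes plus AmpLite Red readout. Compounds at 57.5 uM final, 10 min RT preincubation, 20 min RT reaction, fluorescence 525/598 nm.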
Tau fluor counter: counter-screen for tau fibril formation inhibitors. tau K18 P301L Alexa594 fluorescence, heparin fibrillization. Potency, µM (series often up to 57.7 µM), for inactives: at the top dose activity change, negative = decrease. actives 0.93% (n = 280,000). AID 1463; note: potency is the fitted concentration of half-maximal effect; nearly all actives have a fitted effect of over 55% in size
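Human K18 P301L tau (15 uM unlabeled plus 0.24 uM Alexa 594-labeled, final) in 100 mM sodium acetate pH 7 was mixed with compound and 20 uM heparin and incubated 6 hr at 37 C.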
Tau fibril FP: blocks human tau fibril formation measured by polarization; P10636; K18 P301L tau heparin fibrillization, Alexa594 FP, 6 h; Potency, µM (series often up to 57.7 µM), without a hit: at the top dose activity, negative = inhibition, actives largely listed as inhibitors; actives 0.39% (n = 280,000); AID 1468; note: potency is the fitted concentration of half-maximal effect; nearly all actives have a fitted effect of over 55% in size
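Heparin (20 uM) drove fibril formation of recombinant tau K18 P301L, 15 uM unlabeled with 0.24 uM Alexa 594 label, for 6 hr at 37 C in 100 mM sodium acetate pH 7. Fluorescence polarization (555/632 nm) read 1 hr after 30 uM ThT.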
G9a block: blocks human histone lysine methyltransferase G9a. Q96KQ7. G9a H3K9 monomethylation, AlphaScreen, 2 h. Potency, µM (series often up to 102 µM), inactives show top-dose activity, negative = inhibition, usual class: inhibitors. actives 8.8% (n = 350,000). AID 504332; note: potency is the fitted concentration of half-maximal effect; nearly all actives have a fitted effect of over 75% in size
Target sequence (Q96KQ7 913-1193 limits assumed): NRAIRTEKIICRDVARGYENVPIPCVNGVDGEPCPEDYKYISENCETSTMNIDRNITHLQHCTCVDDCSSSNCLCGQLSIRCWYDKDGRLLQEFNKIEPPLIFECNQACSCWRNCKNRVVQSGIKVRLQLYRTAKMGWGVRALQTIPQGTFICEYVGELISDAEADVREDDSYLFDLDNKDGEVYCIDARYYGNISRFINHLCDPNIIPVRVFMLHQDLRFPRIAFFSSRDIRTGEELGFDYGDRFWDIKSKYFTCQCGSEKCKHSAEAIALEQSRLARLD
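G9a (20 nM) was preincubated 15 min with compound, then reacted 2 h at room temperature with 500 nM biotin-H3K9 peptide and 20 µM SAM. Monomethyl-H3K9 detected by AlphaScreen using anti-H3K9me1 antibody.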
Sfp PPTase inh: Sfp phosphopantetheinyl transferase inhibition | Biochemical Sfp PPTase activity, qHTS | Potency, µM, for inactives: largest response in the series, negative = inhibition, hits mostly inhibitors | actives 3.5% (n = 310,000);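 note: the enzyme is Sfp with the accession as filed and its product quenches rhodamine fluorescence; potency is the fitted concentration of half-maximal effect; 0% = enzyme reaction without inhibitor and -100% = no enzyme wells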
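Sfp 15 nM + cpd, 15 min RT; start w/ rhodamine-CoA 5 uM, BHQ-2-YbbR 12.5 uM (final); 50 mM Hepes pH 7.6, 10 mM MgCl2, 0.01% NP-40, 0.01% BSA; read 525/598 nm at 0 and 30 min.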
* = called active by the depositor; ? = inconclusive; nt = not tested or not shown; ! = a repeat was not active; [ ] = another dose, or the depositor's remark. Unless noted, calls come from the whole dose curve; as a rule, active = well fitted curve in the direction sought with a large enough effect; inconclusive = small, poorly fitted or top-dose-only effect, or another doubt; inactive = no such curve, though single readings can be large; an effect the other way counts as inactive or inconclusive. Unless noted, % is set by controls: 0 for no effect and ±100 for the full control effect.

SMILES	Tau ThT inhib	Coupling enz	Tau fluor counter	Tau fibril FP	G9a block	Sfp PPTase inh
CC1CC2(C)Oc3ccccc3C3OCC1(COC(=O)Nc1ccccc1)C(C)C32 (stereo not given)	-7.8%	-0.2	-16.3%	-15.5%	nt	4.3%
Cc1cccc(Cl)c1OCCN1CCCC1	nt	-30.3*	nt	nt	39.8µM*	-1.6%
CC(=O)Nc1c(C)nn(-c2ccccc2)c1N1CCC(C(=O)NCc2ccccc2Cl)CC1	-5.9%	nt	-4.6%	-3.4%	-5.9%[59 µM]	nt
O=C(Nc1cccc(NC(=O)c2ccco2)c1)c1ccccc1	nt	-1.5	nt	nt	-8.8%	8.8%
COc1ccc(CCN2CC(C(=O)N3CCSCC3)CCC2=O)cc1 (stereo not given)	nt	0.9	nt	nt	nt	4.1%
CCOC(=O)N1CCc2c(sc3c2c(=O)n(-c2ccc(Cl)cc2)c(=O)n3CC(=O)Nc2ccccc2)C1	-2.3%	nt	-26.6%	-6.7%	-0.1%[59 µM]	nt
COCc1cc(=O)[nH]c(=S)[nH]1	?	-0.1	-18.7%	3.0%	4.47µM*	12.6µM*
COc1ccccc1NS(=O)(=O)c1cc(NC(=O)C2CCCC2)ccc1N1CCOCC1	-16.8%	-0.2	?	-7.8%	8.91µM*	20µM*
C[C@H]1CNC(=O)C(=O)N1C[C@H](Cc1ccc(O)cc1)NC(=O)CC12CC3CC(CC(C3)C1)C2	nt	0.4	nt	nt	70.8µM*	3.5%
O=C(NCc1cccc(Cl)c1)NCc1noc2ccccc12	-6.9%	nt	-20.4%	-8.4%	-1.3%[59 µM]	nt
CCCCNC(=O)c1cc2cccc([N+](=O)[O-])c2[nH]1	nt	-7.7	-28.7%	6.1%	50.1µM*	-20.1%
Cc1ccc(CNC(=O)Cn2cnc(S(=O)(=O)N3CCC(C)CC3)c2)o1	nt	1.9	nt	nt	70.8µM*	?
CC(Sc1ncnc2sccc12)C(=O)Nc1ccc(C(N)=O)cc1 (stereo not given)	-8.7%	3.2	-5.3%	7.5%	10.2%[59 µM]	10.1%
CN1CCN(C(=O)Nc2ccccc2)CC1	3.5%	1.6	6.0%	-0.8%	2.24µM*	-24.9%
COc1ccc(C(=O)NC(=S)Nc2ccc(CN3CCOCC3)cc2)cc1	?	1.3	-24.1%	-1.3%	44.7µM*	-3.0%
CCOc1ccc2nc(Cl)c(C3CC(c4ccc(C)cc4)=NN3C(=O)CCC(=O)O)cc2c1 (stereo not given)	-7.5%	nt	-10.9%	-4.6%	2.8%[59 µM]	nt
COc1ccc(NC(=S)NC(=O)c2csnn2)cc1	?	2.8	-10.2%	-2.5%	31.6µM*	-25.0%
Oc1ccccc1N=Cc1ccc[nH]1	?	-16.4	-15.0%	-3.0%	-11.3%[12.7 µM]	25.1µM*
CN(C)S(=O)(=O)c1cc(NC(=O)CN2CCN(c3ccccc3F)CC2)ccc1Cl	-8.7%	0.1	-23.8%	0.1%	8.1%[59 µM]	10.5%
COc1ccc(C)cc1NC(=O)C(OC(=O)C1CC1)c1ccccc1 (stereo not given)	-4.8%	-0.3	-10.5%	-2.1%	39.7%	13.1%
CC(C)C[C@H](NC(=O)[C@H](CCC(N)=O)NC(=O)[C@H](CCCCN)NC(=O)[C@H](CCC(N)=O)NC(=O)[C@@H](N)CCC(=O)O)C(=O)N[C@@H](CCC(N)=O)C(=O)O	-7.8%	nt	-8.6%	-3.3%	16.0%[59 µM]	13.9%
Cc1ccc(NC(=O)CC2SC(=NC3CCCCC3)NC2=O)cc1 (stereo not given)	-4.0%	-1.9	-3.1%	2.9%	89.1µM*	-2.1%
Oc1ccc(Nc2nc(-c3ccc(Cl)cc3)nc3ccccc23)cc1	12.6µM*	nt	3.98µM*[quencher]	?	-5.2%[59 µM]	nt
C/C=C(\C)C(=O)Nc1cccc(C2=NOC3(C2)C[C@@H](C(N)=O)N(C(=O)/C(C)=C/C)C3)c1 (stereo not given in full)	13.7%	-0.7	18.1%	2.1%	-40.6%[59 µM]	7.9%
CCOC(=O)c1c(NC(=O)CSc2c[nH]c3ccccc23)sc2c1CCC2	-6.8%	-2.2	10µM*[quencher]	?	-19.3%	4.9%
O=C(Nc1ccccc1C(=O)OCc1cc(=O)n2ccsc2n1)c1cccc(F)c1	5.1%	nt	-0.1%	-4.4%	1.7%[59 µM]	nt
CN(C)c1ccc(NC(=S)c2ccccn2)cc1	3.55µM*	-7.2	?	4.3%	8.91µM*	44.7µM*
CCN(CC)CCCC(C)n1c(-c2ccccc2)nc2c(NC3CCCCC3)nc(C)nc21 (stereo not given)	-8.7%	-1.2	-6.9%	-1.1%	nt	2.9%
Cc1ccc([N+](=O)[O-])c(OCCN2CCCCCC2)c1	4.6%	-7.0	4.3%	3.0%	?	?

Source: PubChem BioAssay
